High-throughput results from PubChem BioAssay.
RGS16-Gao HTS – modulators of RGS16 binding to Galphao, primary screen, biochemical, human proteins, multiplexed bead flow cytometry; actives 0.38% (n = 220,000); AID 1441, 2008; binding response (% of control), % at 10 µM; bead-based flow cytometry RGS16-Galphao binding, fluorescence; actives lie on both sides;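 further: Galphao activated by GDP with aluminum fluoride before binding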
RGS8-Gao – RGS8-Galphao binding modulators, primary screen, biochemical, multiplexed bead flow cytometry. Guanine nucleotide-binding protein G(o) subunit alpha (Homo sapiens), P09471. actives lie on both sides. response (percent of control binding), % at 10 µM. actives 0.34% (n = 220,000). AID 1423, 2008; in the data active means response below about 60% or above about 140%; inactive means in between;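 further: Galphao activated as the GDP aluminium fluoride complex binding bead-coupled RGS8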
Target sequence (P09471 whole entry, looked up): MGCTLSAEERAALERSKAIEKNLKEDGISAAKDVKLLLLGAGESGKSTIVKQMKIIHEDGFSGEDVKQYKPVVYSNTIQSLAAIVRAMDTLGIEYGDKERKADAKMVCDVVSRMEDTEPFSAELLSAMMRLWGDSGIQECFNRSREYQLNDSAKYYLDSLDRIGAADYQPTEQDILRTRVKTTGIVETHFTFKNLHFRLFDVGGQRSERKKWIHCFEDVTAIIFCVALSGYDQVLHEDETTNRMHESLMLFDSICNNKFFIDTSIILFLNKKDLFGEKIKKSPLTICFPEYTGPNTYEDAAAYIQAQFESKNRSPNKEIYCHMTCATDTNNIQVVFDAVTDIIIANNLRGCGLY
Avidin fluor – green autofluorescence of compounds with avidin beads – biophysical, 488/530 nm, flow cytometry, artefact control, profiling panel | compound fluorescence 488/530 nm; hits give high values | fluorescence (KMESF) at 10 µM | actives 0.38% (n = 220,000); in the data active means fluorescence above about 47
GSH bead fluor – compound fluorescence on glutathione beads, profiling panel, artefact control, biophysical, 488/530 nm, flow cytometry | fluorescence (KMESF) at 10 µM | AID 1776, 2009 | GSH beads flow cytometry, compound fluorescence 488/530 nm; hits give high values | actives 0.25% (n = 190,000); in the data active means fluorescence above about 89;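 further: glutathione beads carrying GST-tagged Bcl family fusion proteins plus one bare bead set; values are compound well signal with DMSO vehicle wells as background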
RGS4-Gao reg – modulators of RGS4 binding to Galphao, primary screen, biochemical, multiplexed bead flow cytometry | actives 0.33% (n = 220,000) | actives lie on both sides | binding response (% of control), % at 10 µM | AID 1415, 2008 | Guanine nucleotide-binding protein G(o) subunit alpha (Homo sapiens), P09471; in the data active means binding response below about 49% or above about 150%; inactive means in between;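 further: fluorescent Galphao activated with aluminum fluoride binding bead-coupled RGS4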
RGS7-Gao – RGS7-Galphao binding modulators, primary screen, biochemical, multiplexed bead flow cytometry; Guanine nucleotide-binding protein G(o) subunit alpha (Homo sapiens), P09471; actives lie on both sides; binding response (% of control), % at 10 µM; actives 0.35% (n = 220,000); AID 1439, 2008; in the data active means binding response below about 49% or above about 150%; inconclusive means no clear call, values can overlap the other calls; inactive means in between;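 further: fluorescent Galphao held in activated GDP-AlF4 state binding bead-coupled RGS7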
RGS-Gao – modulators of RGS–Galpha-o binding, primary screen, biochemical, multiplexed beads, flow cytometry, RGS4/7/8/16/19. multiplexed bead flow cytometry. actives 99% (n = 1,600). shares compounds with RGS16-Gao HTS. RGS4–Galpha-o binding response, % at 10 µM;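 further: fluorescently labeled Galpha-o bound to GDP with aluminium fluoride binding biotinylated RGS beads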
Target sequence (P09471 whole entry, looked up): as above
Target sequence (P49798 whole entry, looked up): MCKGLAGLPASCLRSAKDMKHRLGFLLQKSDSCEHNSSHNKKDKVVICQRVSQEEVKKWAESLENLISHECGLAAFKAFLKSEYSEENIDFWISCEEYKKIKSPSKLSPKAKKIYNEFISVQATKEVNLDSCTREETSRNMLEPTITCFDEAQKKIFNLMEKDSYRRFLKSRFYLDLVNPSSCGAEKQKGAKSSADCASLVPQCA
Biotin-avidin – disruption of biotin probe capture by avidin, counter-screen for RGS protein interaction modulators, biochemical, flow cytometry, bead-based; shares compounds with RGS16-Gao HTS; streptavidin beads, fluorescein-biotin binding; inhibition, % at 10 µM; 1,700 tested, under 10 active; AID 1783, 2009;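 active means inhibition above 50%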;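 further: median green fluorescence of gated singlet beads compared with DMSO control wells; 0% = DMSO wells and 100% = complete loss of bead fluorescence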
RGS8-Gao confirm – RGS8-Galphao binding modulators, confirmation, biochemical, multiplexed bead flow cytometry, single concentration. bead-based flow cytometry RGS8-Galphao binding, fluorescence; actives lie on both sides. binding response (% of control), % at 10 µM. actives 3% (n = 1,700). shares compounds with RGS16-Gao HTS; in the data active means binding response below about 72% or above about 130%; inactive means in between;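 further: Galphao activated as GDP AlF4 complex before binding bead RGS8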
RGS7-Gao single – RGS7-Galphao binding modulators, confirmation, biochemical, multiplexed bead flow cytometry, single concentration. shares compounds with RGS16-Gao HTS. bead-based flow cytometry RGS7-Galphao binding; actives lie on both sides. response (percent of control binding), % at 10 µM. actives 7.8% (n = 1,700). AID 1837, 2009; in the data active means response below about 75% or above about 130%; inactive means in between;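 further: fluorescent Galphao activated with GDP and aluminum fluoride binding bead-coupled RGS7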
RGS16-Gao single – modulators of RGS16-Galphao protein binding, confirmation, biochemical, single concentration, multiplexed bead flow cytometry; shares compounds with RGS16-Gao HTS; actives 4% (n = 1,700); response (% of control binding), % at 10 µM; bead-based flow cytometry; actives lie on both sides; in the data active means response below about 74% or above about 130%; inactive means in between;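 further: Galphao activated as the GDP aluminium fluoride complex binding bead-coupled RGS16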
RGS4-Gao confirm – modulators of RGS4-Galphao protein binding, confirmation, biochemical, single concentration, multiplexed bead flow cytometry; shares compounds with RGS16-Gao HTS; actives lie on both sides; binding response (% of control), % at 10 µM; actives 4% (n = 1,700); in the data active means binding response below about 74% or above about 130%; inactive means in between
RGS19-Gao single – regulators of RGS19-Galphao binding, confirmation, biochemical, single point, multiplexed bead flow cytometry | actives 5% (n = 1,700) | shares compounds with RGS16-Gao HTS | bead-based flow cytometry RGS19-Galphao binding; actives lie on both sides | response (percent of control binding), % at 10 µM; in the data active means response below about 50% or above about 160%; inactive means in between;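 further: 100% = no compound control and 0% = blank background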
An asterisk follows results filed as active; i = inactive; ? = inconclusive; . = no result shown; [ ] = dose if it differs, or a comment. Compounds with a hit are over-represented: about 1.2% of the library has one in this group of screens. Unless noted, how the calls were made is not given here.

SMILES | RGS16-Gao HTS | RGS8-Gao | Avidin fluor | GSH bead fluor | RGS4-Gao reg | RGS7-Gao | RGS-Gao | Biotin-avidin | RGS8-Gao confirm | RGS7-Gao single | RGS16-Gao single | RGS4-Gao confirm | RGS19-Gao single
NC(=O)c1ccc(C23CC4CC(CC(C4)C2)C3)o1 | 202*[activator] | 118 | 13 | 6 | 101 | 96 | 101* | -1 | 110 | 100 | 108 | 99 | 90
c1ccc(C2CCC(N3CCNCC3)CC2)cc1 (centres undefined) | 250*[activator] | 141*[activator] | 6 | 10 | 120 | 122 | 120* | -1 | 103 | 94 | 97 | 93 | 102
O=C(Nc1ccccc1C(=O)NCc1cccnc1)c1cccc([N+](=O)[O-])c1 | 103 | 101 | 9 | 16 | 102 | 100 | . | . | . | . | . | . | .
CC(/C=C1\SC(=O)N(CCCC(=O)O)C1=O)=C\c1ccccc1 | 83 | 132 | 2 | 13 | 165*[activator] | 160*[activator] | . | -1 | 101 | 98 | 97 | 98 | 104
O=S(=O)(c1ccccc1)c1ncc(C(F)(F)F)cc1Cl | 10* | 14* | . | 16 | 15* | 12* | . | 0 | 106 | 99 | 103 | 98 | 94
CCN1CCCC1CNC(=O)C(=O)Nc1ccccc1OC (centres undefined) | 108 | 104 | 62* | 13 | 101 | 153*[activator] | 101* | . | . | . | . | . | .
Cc1cc(SCC(=O)NC(=O)c2cccn2C)nc2ccccc12 | 107 | 104 | 7 | . | 102 | ? | . | . | . | . | . | . | .
C=CCn1c(=O)c(C#N)cc2c(=O)n3ccccc3nc21 | 76 | 97 | 7 | 35 | 83 | 83 | . | . | . | . | . | . | .
Cn1c(=O)n(C)c2cc(S(=O)(=O)NCc3ccco3)ccc21 | 114 | 101 | 176* | 23 | 117 | 204*[activator] | 117* | 2 | 104 | 102 | 103 | 102 | 110
O=c1[nH]c2cc3c(cc2cc1CN(CC1CCCO1)S(=O)(=O)c1ccc(Cl)cc1)OCCO3 (centres undefined) | 403 | 147*[activator] | 3 | 17 | 110 | 110 | 110* | 1 | 100 | 107 | 103 | 106 | 103
O=c1[nH]c(CN2CCN(S(=O)(=O)c3ccccc3C(F)(F)F)CC2)nc2sc3c(c12)CCCC3 | 127 | 107 | 16 | 13 | 110 | 97 | . | . | . | . | . | . | .
Cc1cc2c(cc1C)-c1nnc(-c3ccc4ccccc4n3)n1C(C)(C)C2 | 95 | 95 | 18 | 10 | 93 | 94 | . | . | . | . | . | . | .
C=C(C)C1(O)OC(=O)C=C1OC (centres undefined) | 101 | 101 | 6 | 19 | 98 | 101 | . | . | . | . | . | . | .
COCC(=O)N(C)C1(c2nnnn2CCOC(=O)Nc2ccc(Cl)cc2)CCCCC1 | 103 | 104 | 10 | 12 | 99 | ? | . | . | . | . | . | . | .
CC(CCc1ccco1)NC(=O)Nc1cccc(F)c1 (centres undefined) | 108 | 103 | 10 | 52 | 106 | 107 | . | . | . | . | . | . | .
O=C(NCCCN1CCOCC1)C1Cc2c(ccc3ccccc23)O1 (centres undefined) | 106 | 103 | 26 | 11 | 100 | 102 | . | . | . | . | . | . | .
Cc1ccc(-n2c(C)cc(C(=O)COc3c(CO)cc(F)cc3CO)c2C)cc1C | 332 | 153*[activator] | 4 | 10 | 116 | 115 | 116* | 2 | 105 | 104 | 104 | 103 | 108
CCCn1c(=O)c(Br)cn(-c2ccccc2C)c1=O | 97 | 100 | 33 | . | 102 | ? | . | . | . | . | . | . | .
O=C(O)COCC(=O)Nc1ccc(-n2cnnn2)cc1 | 94 | 98 | 26 | 9 | 91 | 89 | . | . | . | . | . | . | .
O=C(NCc1cccnc1)c1ccc(COc2cccc3ccccc23)o1 | 41 | 56* | 3 | 18 | 49* | 47* | . | 2 | 102 | 95 | 101 | 100 | 91
CC(=O)Nc1ncc2c(n1)CC(c1ccco1)CC2=O (centres undefined) | 99 | 98 | 14 | 26 | 97 | 94 | . | . | . | . | . | . | .
N=C1S/C(=C\c2cccc3ccccc23)C(=O)N1c1ccc(F)cc1 | 101 | 101 | 10 | 8 | 100 | 99 | . | . | . | . | . | . | .
COc1ccccc1C(=O)N1CCNC(=O)C1CC(=O)Nc1cccc(C)c1 (centres undefined) | 115 | 101 | 143* | 10 | 103 | 240*[activator] | 103* | -3 | 100 | 100 | 100 | 101 | 101
CC(C)OC(=O)Nc1ccc2c(c1)N(C(=O)N1CCN(C)CC1)c1ccccc1CC2 | 102 | 102 | 7 | . | 101 | ? | . | . | . | . | . | . | .
O=C(Nc1ccc2c(c1)OCO2)C1CCN(Cc2cnn(-c3ccccc3)c2-n2cccc2)CC1 | 134 | 56* | 3 | 44 | 79 | 37* | 79* | 0 | 98 | 97 | 98 | 97 | 96
Cc1nc(SCC(=O)O)c2oc3ccccc3c2n1 | 132 | 103 | 8 | 25 | 100 | 98 | . | . | . | . | . | . | .
Cc1cc(OCC(=O)Nc2ccc(F)c(F)c2)nc(C(C)C)n1 | -13* | 34* | -2 | 29 | -21* | 2.3* | . | 0 | 99 | 99 | 96 | 96 | 100
